Source: PubChem BioAssay
Only some compounds are listed: those with a hit (about 20% of all), similar ones and a draw of the others.
CHX counter: affects cycloheximide protein synthesis inhibition readout, counter-screen; cell reporter, cycloheximide protein synthesis inhibition counterscreen; hit rate 12% among 300,000; max response, %; AID 2314; in the data active = max response mostly above about 13%, no sharp cut-off; inactive = mostly below about 14%; also: read at 38.3 µM for the half of the compounds with a filed dose; 0% is about no effect
Pf growth 96h: P. falciparum growth inhibition at 96 hours | hit rate 6.9% among 320,000 | Potency, µM (top dose mostly 28.7 µM), for the others: at the highest dose activity change, negative = inhibition, most hits filed as inhibitors | AID 504834 | P. falciparum luciferase reporter growth, 96 h; also: potency is read from the fitted curve at half-maximal effect; % is scaled to controls: 0 for no effect and ±100 for the full control effect
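96 h incubation, 37 C, 5% CO2, of luciferase-reporter P. falciparum-infected RBCs (2% hematocrit, 0.05% parasitemia final) with test compounds; endpoint luminescence.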
HCMV inh: human cytomegalovirus inhibition; HFF cells, HCMV-luciferase reporter, 72 h; stronger effect = lower value; activity change, negative = inhibition, % at 57.5 µM; hit rate 4.5% among 410,000; in the data active = activity change below about -60%; inconclusive = no clear call, values can overlap the other calls; inactive = above about -39%; also: % is scaled to controls: 0 for no effect and ±100 for the full control effect
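Cell-based, HFFs, 1000 cells/well, 16 h 37C; cpds in DMSO + HCMV-luc, MOI 1 PFU/cell; 72 h 37C; OneGlo luminescence after 5 min RT; norm. to buffer vs Salinomycin 10uM.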
Pf growth 48h: inhibits P. falciparum growth in the first generation, 48 h | P. falciparum luciferase growth in erythrocytes, 48 h | Potency, µM (highest dose often 28.7 µM), without a hit: at the top dose activity change, negative = inhibition, hits mostly inhibitors | hit rate 5.9% among 310,000; also: potency is read from the fitted curve at half-maximal effect; % is scaled to controls: 0 for no effect and ±100 for the full control effect
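In quantitative HTS format, infected erythrocytes bearing luciferase-reporter parasites were treated for a single generation at 37 C. Luminescence after adding detection reagent served as the growth measure.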
Shiga toxin inh: blocks Shiga toxin action in Vero cells. Vero cells, Shiga toxin protein synthesis inhibition reporter. inhibition, % at 38.7 µM. hit rate 9.2% among 290,000. AID 2315; in the data active = inhibition mostly above about 28%, no sharp cut-off; inactive = mostly below about 43%; also: 0% is about no effect
Starred values were filed as active, the others as inactive; ? = inconclusive; · = no result given. Unless noted, calls follow the shape of the dose curve; as a rule, active = well fitted inhibition curve with a large enough effect; inconclusive = small, poorly fitted or top-dose-only effect, or another doubt; inactive = no such curve, though single readings can be large or run the other way.

SMILES	CHX counter	Pf growth 96h	HCMV inh	Pf growth 48h	Shiga toxin inh
COc1cc2c(cc1OC)C(COc1ccccc1OC)N(C(=O)C(C)(C)C)CC2 (centres undefined)	15	-2%	8	12µM*	22
Cc1c(/C(O)=C2/C(=O)C(=O)N(Cc3cccnc3)C2c2cccs2)cnn1-c1ccccc1 (centres undefined)	52*	·	-38	111%	168*
COc1ccc(CN2CCNC(=O)C2CC(=O)NC2CCCCCCC2)cc1OC (centres undefined)	-1	-8%	?	12µM*	-3
CCOC(=O)c1ccc(-c2c(-c3ccccc3OC)oc3ccccc23)cc1F	·	3.3µM*	-1	?	·
C=CCN(CC=C)C(=O)c1cccc(OC2CCN(CC(C)(C)C)CC2)c1	1	0%	-24	0%	29
COc1ccc2cc(C#N)c(SCC(=O)N3CC(=O)Nc4ccccc43)nc2c1	0	25%	·	-7%	6
COc1ccc(OCC(=O)NCCCNC(=O)COc2ccc(OC)cc2)cc1	·	?	19	?	·
Cc1cc(=O)[nH]c(N/N=C/c2ccc(C)o2)n1	1	-5%	51	69%	-8
Cc1cccc(CSc2cccc3cccnc23)c1	60*	4.7µM*	-108*	32%	152*
CC(=O)Nc1cccc(-c2csc(NCc3ccco3)n2)c1	17	72%	43	?	51*
CCN(CC)c1ccc(NC(=O)c2cnn3c(C(F)F)cc(-c4ccccc4)nc23)cc1	·	·	-28	·	·
COC(=O)c1c(-c2ccc(SC)cc2)sc2ccc(OC)cc12	·	·	197	·	·
COCCn1c(SCC(=O)NC2CC2)nnc1-c1ccco1	-1	24%	84	6%	-10
COc1cc2c(C(=O)NCc3ccccn3)cn(CC(C)C)c(=O)c2cc1OC	-5	13µM*	95	-9%	-6
O=C(C1CCOCC1)N1CC(=O)N2[C@@H](CO)[C@H](c3ccc(Br)cc3)[C@@H]2C1	·	·	-2	·	·
C=CCn1c(O)c(C(C)=Nc2cccc(C(=O)O)c2)c(=O)[nH]c1=O	29*	27%	-34	12%	62*
COc1ccccc1N(CC(=O)NCCN1CCOCC1)S(=O)(=O)c1ccc(C)cc1	·	1%	-25	11%	·
Cc1cc(C)n(-c2ccc(C(=O)Nc3ccc(C)c(S(=O)(=O)N4CCOCC4)c3)cc2)n1	10	?	-83*	?	8
O=C(Cn1cc2c(n1)CCCCC2)Nc1c(F)c(F)cc(F)c1F	-5	15µM*	-5	·	-13
Cc1cc(C)cc(NC(=O)CSc2nnc(CNC(=O)c3cccs3)o2)c1	5	70%	6	10%	-20
COc1ccc(CN(C)Cc2c(O)ccc3cc(Br)ccc23)cc1OC	-5	?	-66*	?	-8
Cn1c(-c2ccc(Cl)cc2)cnc1NCc1cc2c(cc1[N+](=O)[O-])OCO2	-3	57%	-26	?	-10
N#C[C@H](c1ccccc1)C1CCN(S(=O)(=O)CCCCl)CC1	·	·	-20	·	·
O=C(N/N=C\c1ccc[nH]1)C1COc2ccccc2O1 (centres undefined)	-3	-2%	-19	4%	-5
Cc1ccc(Nc2c(-c3ccc(O)cc3)nc3cccc(C)n23)cc1	·	·	59	·	·
SMILES	CHX counter	Pf growth 96h	HCMV inh	Pf growth 48h	Shiga toxin inh
Cc1cc(Nc2cccc(C(F)(F)F)c2)nc2ccc(NC(=O)c3ccc(N(C)C)cc3)cc12	·	·	-22	·	·
COc1cc(Nc2ccccc2Cl)c([N+](=O)[O-])nc1[N+](=O)[O-]	-1	15µM*	9	·	-12
OC1(CNCc2ccccc2)C2CC3CC(C2)CC1C3 (centres undefined)	6	?	-4	-19%	-4
CCC(=O)Nc1cccc(C2=NOC3(C2)C[C@@H](C(N)=O)N(C(=O)CC(c2ccccc2)c2ccccc2)C3)c1 (some centres undefined)	-2	?	-67*	?	-9
CN=c1scc(C)n1/N=C/c1ccc(O)cc1	38*	·	82	206%	117*
Cc1cc(N2CCC(N(C)C3CCCC3)CC2)nc2cc(O)ccc12	-2	-26%	-38	1.9µM*	10
O=C(CCC1CCCN(C(=O)c2ccoc2)C1)NCc1ccc(F)c(F)c1 (centres undefined)	10	-6%	-25	-19%	22
NC(=O)/C(=C\c1ccccc1)NC(=O)c1ccc(NC(=O)c2ccccc2)cc1	-3	14%	-17	9%	44
